# In PubChem BioAssay (Tox21):
# Records with an inconclusive call do not appear. Entries that show only a call come without a potency. Where a structure was tested more than once in an assay, its records may differ in their call. Activity calls are given as the source filed them. Calls follow the shape of the dose curve; as a rule, active = well fitted cell-killing curve with a large enough effect in the repeat runs; inconclusive = weak or mixed curves, or effect the other way; inactive = flat fitted curve, though single readings scatter.
# Test: qHTS assay to identify small molecule agonists of the sonic hedgehog signaling (Shh) pathway - cell viability counter screen (AID 1259366); also: nearly all actives have a fitted effect of over 50% in size
# Conditions: NIH/3T3 Gli1-Luc viability, CellTiter-Fluor, 24 h; series mostly up to 92.4 µM
# Description: National Center for Advancing Translational Sciences [NCATS]
# NIH Chemical Genomics Center [NCGC]
# U.S. Environmental Protection Agency [EPA]
# National Institutes of Environmental Health Sciences [NIEHS]
# National Toxicology Program [NTP]
# U.S. Food and Drug Administration [FDA]
# The sonic hedgehog (Shh) pathway is essential for normal embryonic development. Dysregulation of the Shh pathway can cause severe developmental defects in organs. Therefore chemicals that interfere with the pathway are potential developmental toxicants. A cell line designated 3T3Gli1-Luc (DMB/OARSA/CFSAN/FDA, Laurel, MD), a NIH/3T3 derived clone containing stably integrated Gli1-Luc reporter is used to detect chemical interference of the Shh pathway, by changes in the expression of the firefly Luc gene under the control of the Gli1 transcriptional response element. This cell line was used to screen Tox21 libraries for identifying and prioritizing the potential developmental toxicants that interfere Shh pathway. The cytotoxicity of the compounds was tested in parallel by measuring the cell viability using CellTiter-Fluor assay system (Promega, Madison, WI) in the same wells.
# Tox21 Assay Protocol Summary:
# 3T3 Gli1-Luc cells were dispensed at 2,000 per well in 5uL of culture medium into white solid bottom 1536-well plates (Greiner Bio-One, Monroe, NC) using a Multidrop Combi (Thermo Scientific, Waltham, MA) dispenser. The assay plates were incubated at 37 C and 5% CO2 for 4hr, and then 23nL of compounds dissolved in DMSO and positive control were transferred using a Pintool station (Wako, San Diego, CA). The assay plates were incubated at 37C and 5% CO2 for 24hr. For viability read, after 23hr of compound treatment, 1uL of CellTiter-Fluor reagent (Promega Corporation, Madison, WI) was added to each well of the assay plates using Flying Reagent Dispenser (FRD, Aurora Discovery, San Diego, CA) and incubated the assay plates at 37C for 1hr. The fluorescence signal was quantified using a ViewLux plate reader (Perkin Elmer, Shelton, CT).
# Potency is read from the fitted curve at half-maximal effect.
row,Structure (SMILES),Potency
1,CC1(C)S[C@@H]2[C@H](NC(=O)COc3ccccc3)C(=O)N2[C@H]1C(=O)O,inactive
2,COc1ccc(C)cc1N,inactive
3,CCCCCCC=O,inactive
4,CC(=O)Oc1ccc(C)cc1,inactive
5,CCCCCCCCCCCCCCCC(=O)OC(C)C,inactive
6,CC(=O)c1ccc(O)cc1,inactive
7,NCCN1CCNCC1,inactive
8,Cc1ccc(S(=O)(=O)N=C=O)cc1,16.9 µM (active) and inactive
9,CCCCCCCCCCN,inactive
10,CCCCCCCCCCCCCCCCO,inactive
11,CN(C)c1ccc(Cc2ccc(N(C)C)cc2)cc1,inactive
12,CC(=O)CC(C)(C)O,inactive
13,O=C1CCCC1,inactive
14,CC(O)CC(C)(C)O (stereo not given),inactive
15,COC(=O)CCCC(=O)OC,inactive
16,COc1ccccc1OCC(O)CO (stereo not given),inactive
17,CCCCCCCCCCCC(=O)OC,inactive
18,CCCCCCCO,inactive
19,CCOCC(=O)O,inactive
20,CC1(C)CC(N)CC(C)(CN)C1 (stereo not given),inactive

row,Structure (SMILES),Potency
1,CC(C)OC(=O)COc1ccc(Cl)cc1Cl,inactive
2,O=c1[nH]cnc2[nH]ncc12,inactive
3,COc1ccc(N)c(C)c1,inactive
4,COCCOC(=O)c1ccccc1C(=O)OCCOC,inactive
5,CC(C)CC(=O)CC(C)CC(C)C (stereo not given),inactive
6,C=Cc1ccc(C)cc1,inactive
7,CSc1ccc(Cl)cc1,inactive
8,C[Si]1(C)O[Si](C)(C)O[Si](C)(C)O[Si](C)(C)O1,inactive
9,COc1ccc([N+](=O)[O-])cc1N,inactive
10,CC(C)CCCCCCCOC(=O)CCCCC(=O)OCCCCCCCC(C)C,inactive
11,c1ccc(Oc2ccccc2)cc1,inactive
12,CC1(C)OC[C@@H]2O[C@@]3(C(=O)O)OC(C)(C)O[C@H]3[C@@H]2O1,inactive
13,OC1C(O)C(O)C(O)C(O)C1O (stereo not given),inactive
14,NCCCCCCN,inactive
15,O=C(O)/C=C/C(=O)O,inactive
16,C=C(C)[C@H]1CC=C(C)C(=O)C1,inactive
17,CCCCCC(=O)O,inactive
18,CN(C)CCOC(=O)COc1ccc(Cl)cc1,inactive
19,CC(CCl)OP(=O)(OC(C)CCl)OC(C)CCl (stereo not given),inactive
20,CNC(=O)Oc1ccc2c(c1)[C@]1(C)CCN(C)[C@@H]1N2C,inactive
